HIF act: HIF pathway transcriptional activators, primary screen, cell-based, U2OS HRE-luciferase, luminescence; actives 0.32% (n = 300,000); activation, % at 7.5 µM (by protocol); U2OS HRE-luciferase reporter; normalized: DMSO 0%, desferrioxamine 100%;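 active = mean activation of at least 10% of the iron chelator positive control signal, with at least half of replicates also reaching 10%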
ALR H2O2 inh: inhibitors of human ALR sulfhydryl oxidase, primary screen, biochemical, H2O2 detection, HRP-luminol luminescence, single point; actives 3.8% (n = 290,000); inhibition, % (no concentration beside the values); AID 485317, 2010; FAD-linked sulfhydryl oxidase ALR (Homo sapiens), P55789; purified ALR, DTT oxidation;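 active = mean replicate inhibition above about 79%, with every replicate also reaching it, limit read from the data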
Target sequence (P55789 whole entry, looked up): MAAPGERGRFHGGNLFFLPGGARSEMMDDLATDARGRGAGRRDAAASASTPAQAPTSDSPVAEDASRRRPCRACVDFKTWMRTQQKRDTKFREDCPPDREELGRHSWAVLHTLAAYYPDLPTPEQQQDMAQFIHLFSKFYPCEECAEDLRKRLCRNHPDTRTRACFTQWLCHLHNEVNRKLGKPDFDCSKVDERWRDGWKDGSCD
AI-2 QS modul: Vibrio harveyi AI-2 quorum sensing modulators, primary screen, JMH597 strain, luminescence/OD600 ratio; Vibrio harveyi JMH597 AI-2 luminescence/OD600 ratio, 9 h; active compounds read low; strain lacks LuxN and CqsS sensors; 0 = neutral-control median; activity change, % at 7.5 µM; actives 0.4% (n = 300,000); AID 2094, 2009; in the data active = activity change below about -75%, passing the limit was not always enough;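 also: luminescence divided by OD600 gain over 9 h not by final OD600 alone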
SUMO Mot1 rescue: yeast Mot1-301 growth rescue at high temperature, primary screen, SUMOylation pathway inhibitor project, S. cerevisiae, ATP luminescence, 38.5C; S. cerevisiae Mot1-301 growth rescue; percent above DMSO median, 100 means doubled; growth rescue, % at 18.8 µM; actives 1% (n = 320,000); AID 2716, 2010;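 active = every valid replicate shows activation above 250% relative to neutral control wells; inactive = the rest, any valid replicate at or below 250%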;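 also: OY570 slx delta 5 strain wells were the positive control but not used for scaling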
Mot1 SUMO dose: growth restoration of Mot1-301 yeast on galactose, dose response, SUMO pathway inhibitor project, whole organism, S. cerevisiae, ATP luminescence, cherry-picked samples | growth activity, percent, % at 42 µM | AID 493004, 2010 | 2,300 tested, under 10 active | shares compounds with SUMO Mot1 rescue | S. cerevisiae Mot1-301 galactose growth, 24 h; -100 = growth of slx-deleted rescue strain;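 active = Signal drops as the depositor expects, and the fitted half-maximal dose is no more than ten times the top valid tested dose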;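 also: more negative values mean stronger growth rescue toward the control strain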
* = called active by the depositor; ? = inconclusive; nt = not tested or not shown; + = active, no number. Most compounds without a hit are left out; they make up all but 4.8% or so of the library.

SMILES	HIF act	ALR H2O2 inh	AI-2 QS modul	SUMO Mot1 rescue	Mot1 SUMO dose
CCN(CC)CCn1c(=S)[nH]c2cc3c(cc2c1=O)OCO3	0.3	69.0	18.1	-10.1	nt
CCOC(=O)N1CCN(C(=O)CNC(=O)c2nn(-c3ccc(OC)c(OC)c3)c(=O)c3ccccc23)CC1	-0.3	-0.8	6.8	496.7*	0.8
O=S(=O)(Cc1ccccc1)N1CCN(c2ccccc2)CC1	-0.7	-3.7	24.1	583.4*	0.5
CC(C)c1ccc(C2C(C(=O)c3ccco3)=C(O)C(=O)N2CCN2CCOCC2)cc1 (configuration not stated)	0.2	7.0	29.0	+	0.4
CC(C)CC1NC(=O)c2cc(Cl)ccc2-n2c1nc1ccc(F)cc1c2=O (configuration not stated)	nt	-1.0	nt	4.9	nt
COc1ccc(CC(=O)N/N=C\c2cc(Br)c(O)c(Br)c2)cc1	-0.5	?	5.4	0.8	nt
CC(C)(C)c1ccc(C(=O)NC(=O)COC(=O)c2ccc(Br)o2)cc1	nt	-0.8	nt	-12.8	nt
CCOC(=O)C(C)(C)Sc1nc2c(cnn2-c2ccc(C)cc2)c(=O)[nH]1	-0.4	-5.4	7.6	372.7*	0.7
COCC(=O)Nc1ccc(N(C)C)cc1	0.4	nt	-3.9	-18.1	nt
CCCCCC(=O)Nc1nnn(CCC)n1	-0.3	-6.6	22.2	+	0.6
Cc1cccc(C(=O)CC(=O)c2cc(Cl)ccc2O)c1	0.8	nt	148.6	213.4	nt
CCc1ccc2[nH]c(=O)c(C(c3nnnn3Cc3ccccc3)N3CCOCC3)cc2c1 (configuration not stated)	0.9	4.6	5.8	478.3*	-0.2
COC(=O)c1ccc(/C=N/Nc2nc3ccccc3[nH]2)cc1	4.3	51.0	27.5	96.0	nt
O=C1CCC(c2ccccc2)=NN1	-0.4	-8.8	9.1	4.2	nt
Cn1cc(Br)c(C(=O)Nc2nccs2)n1	0.4	-4.0	3.2	625.6*	0.0
CCN(CC)CCNC(=O)CCn1c(=S)[nH]c2cc3c(cc2c1=O)OCO3	-0.4	75.0	19.4	+	0.0
CCN(c1ccc(OC)cc1)S(=O)(=O)c1ccc2c(c1)CCN2C(=O)CCC(=O)O	0.0	-2.2	34.6	-20.1	nt
CC(=O)c1ccc2noc(-c3ccc(F)cc3)c2c1	0.7	3.3	2.0	+	-0.5
O=[N+]([O-])c1c(NCCCO)cc(Sc2nc3ccccc3s2)c2nonc12	0.4	-35.0	-8.1	782.3*	-1.8
O=C(c1cn(-c2ccccc2)nc1-c1cccs1)N1CCOCC1	-0.2	0.3	15.1	+	0.2
CCc1nnc(SCC(=O)Nc2ccccc2)n1CC1CCCO1 (configuration not stated)	-0.2	-12.8	7.5	-8.2	nt
COc1ccc(Cn2c(O)c(/C=N/NC(=O)c3cccnc3)c3ccccc3c2=O)cc1	-0.5	nt	-35.9	nt	nt
CCN1C(=NCc2cccc(Cl)c2)N[C@@H](c2cccc(F)c2)C(C(=O)OC)=C1C	0.3	4.1	4.2	772.6*	0.3
CN(CC(=O)Nc1cccc(S(=O)(=O)NC2=NCCC2)c1)Cc1ccccc1Cl	nt	1.1	nt	-5.4	nt
O=C(Nc1ccccc1N1CCOCC1)c1cc(Br)c(Br)s1	-0.2	nt	22.5	759.6*	-1.0
SMILES	HIF act	ALR H2O2 inh	AI-2 QS modul	SUMO Mot1 rescue	Mot1 SUMO dose
COCC(=O)Nc1c(C(=O)Nc2ccc3c(c2)OCO3)oc2ccccc12	1.9	5.1	22.6	414.9*	-0.5
COCc1[nH][nH]c(=O)c1C=Nc1ccc(OC(F)(F)F)cc1	-0.3	-7.3	2.5	800.9*	-0.2
Cn1nccc1C(=O)N1CCOCC1	-0.5	-11.4	-2.7	15.2	nt
CCCOP(=O)(c1ccc(N(C)C)cc1)C(O)c1ccc(Cl)cc1 (configuration not stated)	-0.2	2.8	7.8	1.0	nt
Cc1cccc(NC(=S)NC(=O)/C=C/c2ccco2)c1	2.7	27.8	-6.5	705.8*	-1.2
O=C1c2ccccc2C(=O)N1CCCCSc1nc2ccccc2c(=O)n1CCCN1CCOCC1	-0.3	-3.8	0.9	+	-0.5
COC(=O)c1ccccc1NC(=O)c1cnn2c(C)cc(C)nc12	0.1	-8.1	0.0	892.3*	0.8
CCN(CC)c1ccc(/C=N/NC(=O)OC(C)(C)C)cc1	2.5	99.0*	37.0	568.1*	-0.5
CCCCc1ccc(NC(=S)NCc2cccs2)cc1	0.1	2.7	-17.5	572.8*	-1.1
Cc1ccc(C)n1-c1ccc(N2CCOCC2)cc1	-0.2	73.3	56.9	-2.4	nt
CCc1ccc(C(C(=O)NC2CCCCC2)N(C(=O)c2csnn2)C2CC2)cc1 (configuration not stated)	-10.7	1.4	18.3	66.1	nt
CCOC(=O)c1c(C)[nH]c2c1cc(O)c1ccccc12	0.2	51.1	19.9	769.3*	-0.6
CCOC(=O)c1ccc(NC(=O)CC2Sc3ncnn3C2=O)cc1 (configuration not stated)	0.4	-0.4	27.1	673.7*	-1.0
Cc1ccc(-c2nc(CS(=O)(=O)CC(=O)NCCN3CCOCC3)c(C)o2)cc1	0.2	-3.1	nt	214.1	nt
CC(C)(C)OC(=O)N[C@H](C(=O)OC(C)(C)C)c1ccc2ccccc2c1	nt	0.0	nt	2.6	nt
CCc1nnc(NC(=O)c2ccc(S(=O)(=O)N3CCc4ccccc4C3)cc2)s1	-0.2	-10.0	35.9	11.1	nt
CC(C)n1ncc2c(C(=O)N3CCN(Cc4ccc(Br)s4)CC3)cc(C3CC3)nc21	nt	-3.2	nt	0.8	nt
O=C(COC(=O)/C=C/C(=O)N1CCN(c2ccccc2)CC1)NCc1ccc(F)cc1	-0.4	67.4	21.5	-0.4	nt
COc1cc(/C=N/Nc2ncc(C(F)(F)F)cc2Cl)cc(OC)c1OC	-0.2	-8.6	-8.2	-10.2	nt
O=C(CSCc1ccc(Cl)cc1)Nc1nccs1	-0.2	-1.9	0.5	150.2	nt
Cc1ccccc1-c1nc(CN2CCCC(C(=O)NCc3cccnc3)C2)c(C)o1 (configuration not stated)	-0.4	-15.3	5.2	+	-0.1
CCOC(=O)C(C)(C)Sc1nc2c(cnn2-c2ccc(F)cc2)c(=O)[nH]1	0.2	-31.2	18.7	178.2	nt
C=CCN(Cc1cccs1)C(=O)COc1ccc2c(c1)OCO2	nt	-15.3	nt	-10.4	nt
O=C(NCC(c1ccco1)N1CCN(c2ccccc2)CC1)c1ccco1 (configuration not stated)	0.7	42.0	3.7	-28.2	nt

Screening results from PubChem BioAssay.
